Experimental data as given in PubChem BioAssay AID602292 (National Center for Advancing Translational Sciences (NCATS), 2012).
Out of some 1,300 compounds screened, about 380 (29%) were called active. Roughly 37% stayed inconclusive and do not appear here. The list shows a part of the results. Values without a mark were called inactive. Calls follow the shape of the dose curve; as a rule, active = well fitted inhibition curve with a large enough effect; inconclusive = small, poorly fitted or top-dose-only effect; inactive = flat fitted curve, though single readings scatter.
% is scaled to controls: 0 for no effect and ±100 for the full control effect; potency is read from the fitted curve at half-maximal effect.
Also: nearly all actives have a fitted effect of over 80% in size.
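For activity change, negative = inhibition in this document: cells stimulated with TSH at EC80 of 4 nM during compound exposure; cAMP by competitive HTRF where cellular cAMP lowers the 665 nm FRET signal.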

Each compound was assayed against Thyrotropin receptor (Homo sapiens) (UniProt P16473) (assay: qHTS for antagonists of the Thyroid Stimulation Hormone Receptor: Hit Validation in Primary Screen). Conditions: TSHR-expressing cells, cAMP antagonist mode; series mostly up to 58 µM; activity change, negative = inhibition: at the top concentration.
Chain of Thyrotropin receptor (Homo sapiens) (P16473 whole entry, looked up): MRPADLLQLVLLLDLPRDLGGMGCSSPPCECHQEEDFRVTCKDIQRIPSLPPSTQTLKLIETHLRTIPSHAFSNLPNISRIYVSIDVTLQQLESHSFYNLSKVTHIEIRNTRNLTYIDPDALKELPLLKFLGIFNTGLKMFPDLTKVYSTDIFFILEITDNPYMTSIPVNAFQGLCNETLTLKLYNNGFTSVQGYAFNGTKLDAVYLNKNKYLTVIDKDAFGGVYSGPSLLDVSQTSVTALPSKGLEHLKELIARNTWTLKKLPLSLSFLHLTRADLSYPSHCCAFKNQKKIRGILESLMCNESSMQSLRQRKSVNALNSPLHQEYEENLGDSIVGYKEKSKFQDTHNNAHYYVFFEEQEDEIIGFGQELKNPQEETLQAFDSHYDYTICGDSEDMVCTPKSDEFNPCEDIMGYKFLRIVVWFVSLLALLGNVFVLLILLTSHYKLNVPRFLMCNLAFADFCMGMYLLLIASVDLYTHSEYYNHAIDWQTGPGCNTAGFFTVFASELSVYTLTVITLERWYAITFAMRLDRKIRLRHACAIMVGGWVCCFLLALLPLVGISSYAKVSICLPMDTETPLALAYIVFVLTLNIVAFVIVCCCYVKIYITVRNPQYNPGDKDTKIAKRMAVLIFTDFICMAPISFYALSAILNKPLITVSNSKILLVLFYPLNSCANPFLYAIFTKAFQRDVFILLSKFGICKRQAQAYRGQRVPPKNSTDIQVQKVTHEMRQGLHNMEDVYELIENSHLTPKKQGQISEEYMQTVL
Description: The thyroid-stimulating hormone receptor (TSHR) is a member of the 7 trans-membrane-spanning receptor (7TMR) family of cell surface receptors. TSHR-mediated hyperthyroidism is important in thyroid pathology. The development of small molecule antagonists of TSHR may lead to therapeutic approaches for TSHR-mediated hyperthyroidism caused by constitutively activating mutations or stimulating auto-antibodies associated with Graves' disease. Graves' disease is the leading cause of hyperthyroidism and is caused by autoantibodies that stimulate TSHR (TsAbs) causing thyroid growth and unregulated overproduction of thyroid hormones and existing treatments have liabilities (agranulocytosis). In addition, TSHRs are known to be expressed in multiple extrathyroidal tissues including bone, brain, kidney, testis, fat and cells of the immune system but the role of the TSHR in these tissues is not clear. Therefore, TSHR antagonists/inverse agonists could be used as probes of extrathyroidal TSHR function. Finally, TSHR inverse agonists, which are a subclass of antagonists that inhibit agonist-independent (or basal or constitutive) TSHR signaling, could be used to inhibit TSH-independent signaling in patients with recurrent or metastatic thyroid cancer who are receiving thyroid hormone to suppress TSH.
In collaboration between scientist from the NCGC and the NIDDK, a miniaturized HTRF high-throughput screen was developed. It's a cell based assay, where an anti cAMP antibody contains a fluorescent cryptate tag (excitation 337 nm; emission 620 nm) and the acceptor is cAMP-d2 (excitation 620 nm; emission 665 nm). When antibody and cAMP-d2 interact and are excited by a 337 nm light, a FRET occurs resulting in emission at 665 nm. The assay is competition between cAMP-d2 and cAMP (from the cell lysate). The homogeneous protocol allows for one step dispense after stimulation that is automation friendly. This is a hit validation assay using the primary screen format.
NIH Chemical Genomics Center [NCGC]
NIH Molecular Libraries Probe Centers Network [MLPCN]
Assay Provider: Marvin Gershengorn, NIDDK
1. 3ul of 200 TSHR freshly harvested cells/well are dispensed into a 1536 TC-treated white solid bottom plate.
2. Through pintool addition, 23nl of compounds and control in 100% DMSO are added to the plate.
3. Then 1ul of EC80 TSH (4nM final) is added to the plate.
4. Assay is incubated at 37 deg C for 2 hours.
5. 2ul of cAMP antibody diluted 1:20 in lysis buffer is added.
6. Immediately following, 2ul of d2 diluted 1:20 in HBSS is added seperately.
7. The assay is incubated for 30 minutes at ambient room temperature.
8. The result is obtained by using a ViewLux read-out with HTRF settings.
In the case of `N#CC(C#N)=NNc1ccc(-n2ccc(C(F)(F)F)n2)cc1`, the Potency is reported as 2.39 µM (active).
With `COC(=O)C1=C(c2ccc(-c3ccccc3)c(F)c2)C[C@@H]2CC[C@H]1N2C(=O)NCCCOC(C)C` the Potency was 23.9 µM (active).
In the case of `COC(=O)C1=C(c2ccc(-c3ccccc3)c(F)c2)C[C@@H]2CC[C@H]1N2C(=O)NCC1CC1`, the Potency is reported as 23.9 µM (active).
For `COC(=O)C1=C(c2ccc(-c3ccccc3)c(F)c2)C[C@@H]2CC[C@H]1N2C(=O)NCc1ccco1`, the Potency was 21.3 µM (active).
In the case of `Oc1ccc(Cl)cc1Cc1cc(Cl)ccc1O`, the Potency is reported as 30.1 µM (active).
In the case of `COC(=O)C1=C(c2ccc(-c3ccccc3)c(F)c2)C[C@@H]2CC[C@H]1N2C(=O)NC(C)C`, the Potency is reported as 23.9 µM (active).
`COC(=O)C1=C(c2ccc(-c3ccccc3)c(F)c2)C[C@@H]2CC[C@H]1N2C(=O)NCCOc1ccccc1` was tested, and the Potency was 5.36 µM (active).
In the case of `Cc1ccccc1-c1nc(CS(=O)CC(=O)N2CCC3(CC2)OCCO3)c(C)o1` (centres undefined), the “activity change, negative = inhibition” value is reported as -7.84%.
For `O=C(Nc1ccc(Oc2ccc(Cl)cc2)c(Cl)c1)c1cc(I)cc(I)c1O`, the Potency was 1.51 µM (active).
In the case of `CC12CCC3C(CC=C4CC5(CCC43C)OCCO5)C1CCC2=O` (centres undefined), the “activity change, negative = inhibition” value is reported as -6.34%.
In the case of `Nc1ccc(C2(c3ccc(N)cc3)c3ccccc3-c3ccccc32)cc1`, the Potency is reported as 6.01 µM (active).
`Cc1ccc(-n2c(C)nc3ccccc3c2=O)c(C)c1` was tested, and the “activity change, negative = inhibition” value was -2.85%.
In the case of `COC(=O)C1=C(c2ccc(-c3ccccc3)c(F)c2)C[C@@H]2CC[C@H]1N2C(=O)NCCc1ccccc1`, the Potency is reported as 6.01 µM (active).
In the case of `COC(=O)C1=C(c2ccc(OCc3ccccc3)cc2)C[C@@H]2CC[C@H]1N2C(=O)NCc1cccc(OC)c1`, the “activity change, negative = inhibition” value is reported as -13.2%.
`CNc1ccc2oc(C[C@H]3O[C@@]4(CC[C@H]3C)O[C@H]([C@H](C)C(=O)c3ccc[nH]3)[C@H](C)C[C@H]4C)nc2c1C(=O)O` was tested, and the “activity change, negative = inhibition” value was -120%.
In the case of `COc1cc(N2C(=O)CC(=O)NC2=O)cc(OC)c1OC`, the “activity change, negative = inhibition” value is reported as -3%.
With `O=C(C1CCN(c2nc3ccc(Br)cc3s2)CC1)N1CCC2(CC1)OCCO2` the Potency was 30.1 µM (active).
For `O=C(Nc1ccc2ccccc2c1)c1nn(C23CC4CC(CC(C4)C2)C3)cc1Br`, the “activity change, negative = inhibition” value was -7.52%.
`COc1cc(C(C)=O)ccc1OC(=O)N(C)c1ccccc1` was tested, and the “activity change, negative = inhibition” value was -4.44%.
`COC(=O)C1=C(c2ccc(OC(F)(F)F)cc2)C[C@@H]2CC[C@H]1N2C(=O)N1CCC(C)CC1` was tested, and the Potency was 30.1 µM (active).
With `CCN(CC)S(=O)(=O)c1ccc(NN=C(C#N)C#N)cc1` the Potency was 6.01 µM (active).
With `CNc1cc(Cl)c2nonc2c1[N+](=O)[O-]` the Potency was 4.78 µM (active).
`N#CC(C#N)=NNc1ccc([N+](=O)[O-])cc1` was tested, and the Potency was 2.69 µM (active).
With `Cc1nc2ccccc2c(=O)n1-c1cccc(C(F)(F)F)c1` the “activity change, negative = inhibition” value was -3.92%.
